For 23 molecules, outcome and AC50 results are on record in PubChem BioAssay (EPA / NIEHS).

Active and inactive are the calls of the source. How the source made its calls: active means hit-call score of the fitted dose curve at least 0.9, where 1 is the maximum; inactive means score below 0.9.

A short description of the first assay: CCTE_Shafer_MEA_dev_interburst_interval_mean: CCTE's Neural Network Formation Assay for Mean Interburst Interval, Shafer Lab (AID 2284046).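 Further: well-mean interburst interval of bursting electrodes as AUC over four recording days; curve fitted for decrease in interburst interval relative to DMSO.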 The essentials:
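Recordings on days 5, 7, 9 and 12 give well-mean interburst interval across actively bursting electrodes, summarized as area under the curve. Cultures: rat cortical neurons, continuous exposure from day 0, compound renewed at feeds; decrease analyzed versus DMSO.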
For `Cc1ccc(S(=O)(=O)OCC(F)(F)C(F)(F)C(F)(F)C(F)(F)C(F)(F)C(F)F)cc1`, the result was inactive. Same read-out and setting: then `O=P(O)(O)OCCC(F)(F)C(F)(F)C(F)(F)C(F)(F)C(F)(F)C(F)(F)F`, with “inactive”; and `NC(=O)C(F)(F)C(F)(F)C(F)(F)C(F)(F)F`, with “inactive”.

A short description of a further assay: CCTE_Shafer_MEA_dev_inter_network_spike_interval_mean: CCTE's Neural Network Formation Assay for Mean Inter-network Spike Interval, Shafer Lab (AID 2284047).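 On AC50: potency for a decrease in mean inter-network spike interval below DMSO.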 The method in brief: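 Primary rat cortical neurons on 16-electrode MEA wells, exposed from plating day 0 through DIV 12, compound renewed at DIV 5 and 9 media changes. Mean interval between network-spike peaks recorded DIV 5, 7, 9, 12; collapsed as trapezoidal AUC, fitted downward versus DMSO.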
Consider `FC(F)(F)C(F)(F)CNCC(F)(F)C(F)(F)F`, for which the molecule was classed as inactive.

With `O=S(=O)(OCCOC(F)(F)F)C(F)(F)F`, the call was inactive.

As to `FC(F)(F)C(F)(F)C(F)(F)C(F)(F)C(F)(F)CCI`, the molecule was classed as inactive. On the same count and under the same terms, then `CC(C)(C)C(=O)CC(=O)C(F)(F)C(F)(F)C(F)(F)F`, with “inactive”; and `FC(F)(F)C(F)(F)C(F)(F)C(F)(F)C(F)(F)C(F)(F)CC1CO1` (stereo unspecified), with “inactive”. Still for that read-out and setting: with `C=CC(=O)OCC(F)(F)C(F)(F)C(F)(F)C(F)(F)COC(=O)C=C` the entry was “inactive”; with `N=C(N)C(F)(F)C(F)(F)C(F)(F)C(F)(F)C(F)(F)C(F)(F)C(F)(F)F`, “inactive”; with `O=S(=O)(OCC(F)F)C(F)(F)F`, “inactive”. For the molecule `O=C(O)C=C(C(F)(F)F)C(F)(F)F`, the AC50 was 15 µM (active). Regarding `OC[C@@H](O)[C@@H](O)[C@H](O)[C@@H](O)CO`, the call was inactive. Same read-out and setting: then `CC(CCl)OP(=O)(OC(C)CCl)OC(C)CCl` (stereo unspecified), with “inactive”; and `OCC(F)(F)C(F)(F)C(F)(F)C(F)F`, with “inactive”. For the molecule `O=C(O)C(F)(F)C(F)(F)C(F)F`, the call was inactive. With `O=C(O)C(F)(F)C(F)(F)C(F)(F)C(F)(F)C(F)(F)C(F)(F)C(F)(F)C(F)(F)C(F)(F)C(F)F`, the molecule was classed as inactive. Take `O=C(O)C(F)(F)C(F)(F)C(F)(F)C(F)(F)C(F)(F)C(F)(F)C(F)(F)C(F)(F)Cl`: the outcome was inactive. Same read-out and setting: then `OCC(F)(F)C(F)(F)C(F)(F)F`, with “inactive”; and `O=C(O)C(F)(F)C(F)(F)C(F)(F)F`, with “inactive”. Same read-out and setting: with `COC(=O)CCC(F)(F)C(F)(F)C(F)(F)C(F)(F)F` the entry was “inactive”; with `OCC(F)(F)C(F)(F)C(F)(F)C(F)(F)C(F)(F)C(F)F`, “inactive”; with `OCCCC(F)(F)C(F)(F)C(F)(F)F`, “inactive”.

Take `Cc1ccc(S(=O)(=O)OCC(F)(F)C(F)(F)C(F)(F)C(F)(F)C(F)(F)C(F)F)cc1`: the outcome was inactive. The same measure, in the same setting: then `O=P(O)(O)OCCC(F)(F)C(F)(F)C(F)(F)C(F)(F)C(F)(F)C(F)(F)F`, with “inactive”; and `NC(=O)C(F)(F)C(F)(F)C(F)(F)C(F)(F)F`, with “inactive”.

The AC50 is the concentration giving half of the maximal activity seen.
